Screening data (PubChem)
Tau fluor cs: counter-screen for tau fibril formation inhibitors; tau K18 P301L Alexa594 fluorescence, heparin fibrillization; Potency, µM (titrated, usually from 57.7 µM); 280,000 tested, 0.93% active; note: nearly all actives have a fitted effect of over 55% in size
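Human tau K18 P301L (15 uM unlabeled, 0.24 uM Alexa 594-labeled) in 100 mM sodium acetate pH 7 with 20 uM heparin, 6 hr at 37 C. ThT 30 uM added, 1 hr ambient; Alexa 594 FP and total fluorescence read at 555/632 nm.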
Sfp PPTase inh: Sfp phosphopantetheinyl transferase inhibition. Q9F4F7. Biochemical Sfp PPTase activity, qHTS. Potency, µM, hits mostly inhibitors. 310,000 tested, 3.5% active. AID 1490;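 note: the enzyme is Sfp with the accession as filed and its product quenches rhodamine fluorescence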
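Fluorescence-quenching assay with 15 nM Sfp, 5 uM rhodamine-CoA and 12.5 uM BHQ-2-labelled ybbR peptide in pH 7.6 Hepes/MgCl2 buffer. Enzyme was pre-incubated with compound for 15 min at room temperature. Rate was taken from the 30-min fluorescence change (525/598 nm).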
Tau FP inhib: blocks human tau fibril formation measured by polarization; P10636; K18 P301L tau heparin fibrillization, Alexa594 FP, 6 h; Potency, µM (top dose mostly 57.7 µM), usual class: inhibitors; 280,000 tested, 0.39% active; AID 1468; note: nearly all actives have a fitted effect of over 55% in size
Target sequence (P10636 561-689 P618L limits assumed): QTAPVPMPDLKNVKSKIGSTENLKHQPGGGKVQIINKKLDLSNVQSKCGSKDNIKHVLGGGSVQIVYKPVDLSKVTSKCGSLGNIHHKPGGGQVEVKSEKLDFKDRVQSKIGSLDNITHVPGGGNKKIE
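Quantitative HTS format: compounds meet 15 uM recombinant K18 P301L tau and Alexa 594-tau tracer in 100 mM sodium acetate pH 7; 20 uM heparin triggers fibrillization at 37 C over 6 hr; FP gives the signal.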
G9a inh: G9a (human) methyltransferase inhibition. AID 504332. Q96KQ7. G9a H3K9 monomethylation, AlphaScreen, 2 h. Potency, µM (series often up to 102 µM), usual class: inhibitors. 350,000 tested, 8.8% active; note: nearly all actives have a fitted effect of over 75% in size
Target sequence (Q96KQ7 913-1193 limits assumed): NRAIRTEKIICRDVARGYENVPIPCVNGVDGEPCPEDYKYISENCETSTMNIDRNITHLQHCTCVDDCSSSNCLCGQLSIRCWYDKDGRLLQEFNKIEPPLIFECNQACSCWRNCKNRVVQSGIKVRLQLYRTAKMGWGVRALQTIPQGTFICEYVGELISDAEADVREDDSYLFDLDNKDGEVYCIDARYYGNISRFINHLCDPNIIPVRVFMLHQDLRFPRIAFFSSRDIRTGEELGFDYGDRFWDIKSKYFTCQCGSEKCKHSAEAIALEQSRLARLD
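Compounds were preincubated with 20 nM G9a for 15 min, after which biotinylated H3K9 peptide (500 nM) and SAM (20 uM) started a 2 h room-temperature reaction. Monomethylated product was quantified by antibody-based AlphaScreen chemiluminescence.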
Tau ThT inhib: tau fibrillization inhibition (ThT binding); P10636; recombinant tau K18 P301L (four-repeat tau fragment), heparin-induced fibrillization, ThT fluorescence; Potency, µM (titrated, usually from 57.4 µM), most hits filed as inhibitors; 270,000 tested, 2.1% active; AID 1460; note: nearly all actives have a fitted effect of over 55% in size
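Heparin-induced (20 uM) aggregation of recombinant human K18 P301L tau, 15 uM unlabeled with 0.24 uM labeled, pH 7 acetate buffer, 6 hr at 37 C with compound. Fibrils quantified by 30 uM ThT fluorescence after 1 hr ambient incubation.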
Coupling enz: coupling enzyme interference in Giardia aldolase counter-screen | 290,000 tested, 0.67% active | coupling enzyme system counterscreen, AmpLite Red fluorescence | activity change, negative = inhibition, % at 58.2 µM, hits read low; in the data active = activity change below about -30%
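First, compound is pin-transferred into glyceraldehyde-3-phosphate coupling-enzyme reagent at 57.5 uM final and held 10 min at RT. Next, substrate, coupling system and AmpLite Red are added. After 20 min RT, fluorescence (525/598 nm) is read.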
A number is an active result; n = inactive; u = inconclusive; x = no result given; [ ] = remark or other dose. Shown are actives, neighbours in structure and some others; about 11% of the full set was active somewhere. Unless noted, calls come from the whole dose curve; as a rule, active = well fitted curve in the direction sought with a large enough effect; inconclusive = small, poorly fitted or top-dose-only effect, or another doubt; inactive = no such curve, though single readings can be large; an effect the other way counts as inactive or inconclusive.

SMILES	Tau fluor cs	Sfp PPTase inh	Tau FP inhib	G9a inh	Tau ThT inhib	Coupling enz
CC(C)Oc1ccc(S(=O)(=O)N2CCOCC2)cc1NC(=O)CC1OC(=O)c2ccccc21 (stereo unspecified)	x	x	x	16µM	x	x
COc1ccccc1N1CCN(S(=O)(=O)c2cccs2)CC1	n	n	n	n	n	n
COC(=O)c1sc2cccc(F)c2c1S(=O)(=O)Nc1cc(OC)cc(OC)c1	n	x	n	n	n	x
O=C(Nc1ccc(Cl)c(Cl)c1)Nc1nnc(CC2=CCCCC2)s1	u	n	8.9µM	n	n	n
CCc1cccc(C)c1NC(=O)CCS(=O)(=O)c1cc(Br)cc2c1N(C(=O)C1CC1)CC2	n	x	n	n	n	x
CCOC(=O)C1=C(CS(=O)(=O)c2ccc(OC)c(Cl)c2)NC(=O)NC1c1cccc(OC)c1 (stereo unspecified)	n	x	n	n	n	x
CCNC(=O)c1sc(=S)n(CC)c1N	n	50µM	n	13µM	n	n
Cc1ccc(CNC(=O)CN(C)S(=O)(=O)c2ccc(Br)s2)cc1	n	x	n	n	n	x
CC(C)(C)N(Cc1ccccc1)C(=O)CCc1ccccc1	n	n	n	x	n	n
CCOC(=O)c1sc(N/N=C/c2ccccc2)nc1C	u	35µM	n	2µM	u	n
CCc1ccc(N2C(=O)CC(c3cc(OC)ccc3OC)C3=C2COC3=O)cc1 (stereo unspecified)	n	x	n	n	n	x
CCc1ccc(C(=O)OCC(=O)N(CCOC)c2c(N)n(Cc3ccccc3)c(=O)[nH]c2=O)cc1	x	x	x	n	x	x
CCOc1ccccc1Nc1ccnc2cc(Cl)ccc12	n	n	n	n	n	n
O=C1C2=C(C(=O)c3ccccc31)C1O[C@](CCCCN3C(=O)c4ccccc4C3=O)(Cc3ccccc31)O2	x	n	x	n[2.33 µM]	x	n
CCCSCC(=O)Nc1ncc2c(n1)-c1ccccc1CC2	n	n	n	8.9µM	u	n
COc1ccc(N2CC(C(=O)Nc3ccc(S(=O)(=O)N4CCCCC4)cc3)CC2=O)cc1 (stereo unspecified)	x	n	x	x	x	n
COc1ccc(NC(=S)Nc2ccc(C)c(S(=O)(=O)N3CCCCC3)c2)cc1	32µM[quencher]	n	u	n	n	n
COc1cccc(C(=O)N2CCN(C3CCCCC3)CC2)c1	x	n	x	x	x	n
CC(C)(C)NCCOCCOc1ccc(Cl)cc1C(C)(C)C	n	56.2µM	n	5.01µM	n	n
O=C(O)c1cc(N/N=C/c2cccc3ccccc23)ccc1Cl	x	n	x	u	x	n
CC(=O)c1cccc(NC(=O)C(C)OC(=O)c2ccc(Br)o2)c1 (stereo unspecified)	x	x	x	n	x	x
Cc1cc(C(=O)NP(=O)(N2CCOCC2)N2CCOCC2)c(C)n1-c1ccc(Br)cc1	n	n	n	50µM	n	n
COCCCNC(=O)CCCn1c(=O)c2ccccc2n(CC(=O)Nc2ccc(C)cc2Cl)c1=O	n	x	n	n	n	x
O=C(Nc1cccc(Cl)c1)Nc1csc([N+](=O)[O-])c1	8.91µM[quencher]	n	u	n	15.8µM	n
CCOCCCNCC(=O)Nc1ccccc1N1CCOCC1	n	n	n	11µM	n	n
SMILES	Tau fluor cs	Sfp PPTase inh	Tau FP inhib	G9a inh	Tau ThT inhib	Coupling enz
N#Cc1c(NC(=O)CSc2nc3c(c(C(F)(F)F)n2)CCc2ccccc2-3)sc2c1CCCC2	n	n	n	11µM	n	n
Cc1ccc(Cn2ccnc2SCC(=O)Nc2nc3ccccc3s2)cc1	n	x	n	u	u	x
CSc1ncccc1C(=O)NC1CC(C)(C)Cc2c1cnn2-c1ccccc1C (stereo unspecified)	x	n	x	n	x	x
COC(=O)c1ccccc1NC(=S)NC(NC(=O)COc1ccccc1)C(Cl)(Cl)Cl (stereo unspecified)	u	n	u	2.24µM	n	n
S=c1[nH]c(-c2ccccc2)cn1-c1ccccc1	x	u	x	10µM	x	n
Cc1cccc(N2CCN(c3ccc(NC(=O)/C=C(/C(=O)O)c4ccccc4)cc3)CC2)c1	u	u	u	8.91µM	8.91µM	n
CCCCC(=O)Nc1nc2c(OC)ccc(OC)c2s1	n	n	n	n	u	n
CC(C)COP(=O)(c1ccc(N(C)C)cc1)C(O)c1ccccc1 (stereo unspecified)	x	n	x	n	x	n
CC(C)N(C(=O)Cn1cc(S(=O)(=O)Cc2ccc(C(F)(F)F)cc2)c2ccccc21)C(C)C	n	x	n	n	n	x
O=C(NCC(c1cccnc1)N1CCOCC1)C(=O)Nc1cccc(Cl)c1 (stereo unspecified)	n	x	n	n	n	x
CCOc1ccc(OCCCCN(C)C)cc1	n	u	n	3.55µM	n	n
Cc1cccc(C(=O)NC(=S)Nc2ccc(N3CCOCC3)cc2)c1	u	n	n	7.94µM	u	n
Cc1ccc(C)c(OCCCC(=O)Nc2ccc(N3CCOCC3)cc2)c1	n	n	n	40µM	u	n
COc1cccc(-c2nnc(SCC(=O)N(C)c3ccccc3)o2)c1	n	x	n	n	n	x
Cc1cccc(-n2ncc(C(=O)N3CCN(C4CCCCC4)CC3)c2C2CCN(C(=O)OC(C)(C)C)CC2)c1	n	x	n	n	n	x
CCOC(=O)c1nnc(-c2ccccc2)nc1Sc1ccccc1Cl	u	79µM	n	n	u	n
O=C(O)c1ccc(-n2c(-c3ccccc3)n[nH]c2=S)cc1	n	79µM	n	u	n	n
O=c1c2cccc3c2c(nn1-c1ccccc1)-c1ccccc1-3	n	n	n	n	n	n
